The record followed here is PubChem BioAssay (NCATS).

Inconclusive results are not listed. Calls of active or inactive are those of the source. Unless noted, the call rests on the fitted dose curve; in most records, active means well fitted curve in the direction sought with a large enough effect; inconclusive means small, poorly fitted or top-dose-only effect, or another doubt; inactive means no such curve, though single readings can be large; an effect the other way counts as inactive or inconclusive.

A short description of experiment [1]: qHTS to identify inhibitors of the type 1 interferon - major histocompatibility complex class I in skeletal muscle: primary screen against the NCATS Mechanism Interrogation Plate v5.0 (MIPE) Libary (AID 1347411).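 Further: plate controls were vehicle for no effect and reference inhibitor for full effect; nearly all actives have a fitted effect of over 65% in size.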 The method, boiled down:
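Immortalized human myoblasts (C25cl48) with HiBit knocked into endogenous HLA-B*08:01 were stimulated with 4 ng/ml IFN-beta and given compounds in 11-point 1:3 titration from 46 uM. After 24 h at 37 C, lytic HiBiT luminescence was read.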

Experiment [2] is described as follows: Primary qHTS for inhibitors of nuclear receptor binding SET domain protein 2 (NSD2) in an isogenic RCH-ACV NSD2 p.E1099K mutant (9B) (AID 1645876). Further: nearly all actives have a fitted effect of over 70% in size.
Experiment [3] can be described thus: Primary qHTS for inhibitors of nuclear receptor binding SET domain protein 2 (NSD2) in an RCH-ACV wild type WT cells (2C) (AID 1645877). Further: nearly all actives have a fitted effect of over 70% in size.
The target of experiment [4] is Phospholipid hydroperoxide glutathione peroxidase GPX4 (Homo sapiens) (UniProt P36969). Put plainly: Primary qHTS Assay for Inhibitors of Recombinant Selenoprotein Glutathione Peroxidase 4 (GPX4) (AID 1845192). Further: series mostly up to about 50 µM; nearly all actives have a fitted effect of over 65% in size. The conditions noted are these: outcome: dose series up to 50 µM unless noted. The method, boiled down:
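GR-coupled readout: 100 nM GR, 1 mM GSH, 0.5 mM NADPH; NADPH fluorescence (ex 340/em 450 nm) read at t=0 and after 15 min RT. GPX4 200 nM, preincubated 30 min with compound; substrate 0.5 mM CHP.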

A short description of experiment [5]: qHTS drug screen for cell cycle checkpoint inhibitors in PARPi-resistant BRCA-mutant ovarian cancer cell lines. (AID 1963452; calls by dose curve). Conditions: PEO1/OlaR viability, CellTiter-Glo luminescence, 96 h, stronger effect = lower value. Put shortly: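 PEO1, PEO4 and PEO1/OlaR ovarian cancer cells, 600 per well, exposed 96 h at 37C to a dilution series. Viability read by CellTiter-Glo luminescence, normalized to DMSO and empty wells; activity summarized as Z-AUC.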

Sequence of Phospholipid hydroperoxide glutathione peroxidase GPX4 (Homo sapiens) (P36969 whole entry, looked up): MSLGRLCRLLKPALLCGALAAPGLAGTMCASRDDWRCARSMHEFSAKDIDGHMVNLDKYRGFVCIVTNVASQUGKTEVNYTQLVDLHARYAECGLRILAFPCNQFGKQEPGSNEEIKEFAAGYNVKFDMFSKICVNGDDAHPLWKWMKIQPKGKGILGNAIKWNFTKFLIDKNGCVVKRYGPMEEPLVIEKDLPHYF

Regarding `CCN(C(=O)c1ccccc1OC)c1cc2c(cc1N1CCNC[C@H]1C)n(C)c(=O)n2C`, the Potency entry in experiment [1], in experiment [2], in experiment [3] and in experiment [4] was “inactive” in each case. In addition, the Z-AUC in experiment [5] is -0.888 (inactive); in experiment [5] (measured here: PEO1 parental Z-AUC), -0.889; in experiment [5] (measured here: PEO4 Z-AUC), -0.903.
